Drawing on PubChem BioAssay, this text covers composite z-score and z-score for six molecules.

Molecules are shown by their SMILES. Active and inactive are the calls of the source.

Assay [1] deals with Plasmodium falciparum Sir2 (PF13_0152, Sir2A). The experiment in a line: Plasmodium falciparum Sir2A binding compounds – biochemical, small-molecule microarray, 635 nm fluorescence, primary screen (AID 1098).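 Note: score merges spot fluorescence intensity with its signal-to-noise ratio.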 The note with it: fluorescence 635 nm, higher = more signal.
Assay [2] in a line: probe aDKK1 binding to arrayed compounds – biochemical, biotinylated probe, 635/667 nm fluorescence, primary screen (AID 1099).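 Note: score merges 667nm spot fluorescence with signal to noise across triplicate slides.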 The conditions noted are these: small-molecule microarray, higher = more signal.
The nature of assay [3]: probe aCHRDL2 binding to arrayed compounds – biochemical, biotinylated probe, 635/667 nm fluorescence, primary screen (AID 1100). The conditions noted are these: small-molecule microarray, higher = more signal.
The nature of assay [4]: change in splice reporter luminescence, either direction, cell-based, HEK293, spliceosome inhibition project, primary screen (AID 1101).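 Note: HEK293 cells carrying a splicing-competent luciferase reporter gene; test concentration not given here.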 The note with it: HEK293 splicing luciferase reporter, 24 h, higher = more signal, called active from +8 up or from −8 down. (In general: In a reporter assay the amount or activity of a reporter protein is the signal.)
The target in assay [5] is Fibroblast growth factor 10 (Homo sapiens) (UniProt O15520). Description: compounds binding fibroblast growth factor 10 – biochemical, small-molecule microarray, 635 nm fluorescence, primary screen (AID 1102). The conditions noted are these: FGF10 binding, fluorescence 635 nm, higher = more signal.
Assay [6] concerns glycogen synthase kinase-3 (GSK3A per assay name; protocol says GSK3B). Description: compounds binding glycogen synthase kinase-3 – biochemical, small-molecule microarray, 635 nm fluorescence, GSK3A, primary screen (AID 1103). Note: the record names both GSK3A and GSK3B. The conditions noted are these: fluorescence 635 nm, higher = more signal.
The target in assay [7] is Epidermal growth factor receptor (Homo sapiens) (UniProt P00533). The experiment in a line: compounds binding epidermal growth factor receptor – biochemical, small-molecule microarray, 635 nm fluorescence, primary screen (AID 1104).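 Note: score merges 667 nm emission intensity with spot signal to noise over triplicate slides.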 The conditions noted are these: EGFR binding, higher = more signal.
Assay [8] addresses Follistatin-related protein 3 (Homo sapiens) (UniProt O95633). The experiment in a line: compounds binding follistatin-related protein 3 – biochemical, small-molecule microarray, 635 nm fluorescence, primary screen (AID 1105).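 Note: score merges emission near 667 nm and signal to noise per printed spot across three slides.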 The conditions noted are these: FSTL3 binding, higher = more signal.
Assay [9] deals with Dickkopf-related protein 1 (Homo sapiens) (UniProt O94907). Description: small molecules binding DKK1 protein – biochemical, small-molecule microarray, 635 nm fluorescence scan, primary screen (AID 1106).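 Note: score merges emission near 667 nm with signal to noise over three replicate slides.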 The note with it: higher = more signal.
The subject of assay [10] is Inhibin beta A chain (activin A). The experiment in a line: small molecules binding activin A – biochemical, small-molecule microarray, 635 nm fluorescence scan, primary screen (AID 1107).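 Note: mouse activin A protein probed at 4.33 µg/mL on printed slides; score merges bound-protein fluorescence near 667 nm with spot signal-to-noise.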 The note with it: INHBA, higher = more signal.
The test system of assay [11] is Human papillomavirus type 1a protein E7 (residues 44-93). The experiment in a line: small molecules binding HPV E7 44-93 – biochemical, small-molecule microarray, residues 44-93, 635 nm fluorescence, primary screen (AID 1108).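 Note: E7 fragment applied at 1 µg/mL in TBST for 1 h at 4 C; score combines spot fluorescence with its signal to noise ratio.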 The note with it: fluorescence 635 nm, higher = more signal.
A short description of assay [12]: hepatitis C replication reporter changes, two-sided – Huh7 cells, luciferase reporter, HCV replication inhibitor project, primary screen (AID 1109).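 Note: huh7 hepatoma cells harbouring a luciferase neomycin HCV replicon reporter; luciferase luminescence as measure of HCV replicon replication; test concentration not given here.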 The conditions noted are these: Huh7 HCV replicon luciferase reporter, 48 h; higher = more signal.
Assay [13] concerns the target Left-right determination factor 2 (Homo sapiens) (UniProt O00292). Description: small molecules binding LEFTY2 protein – biochemical, small-molecule microarray, 635 nm fluorescence scan, primary screen (AID 1110). The note with it: higher = more signal.
The target in assay [14] is Calmodulin-1 (Homo sapiens) (UniProt P0DP23). Description: small molecules binding calmodulin-1 with EGTA – biochemical, small-molecule microarray, Cy5-labelled CALM1, profiling panel (AID 1111).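 Note: labelled calmodulin applied in Tris saline Tween buffer holding calcium plus EGTA and DTT.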 The note with it: Cy5-CALM1 binding fluorescence, higher = more signal.
Assay [15] shares this target. Description: small molecules binding Ca-loaded calmodulin-1 – biochemical, small-molecule microarray, Cy5-labelled CALM1, plus calcium, artefact control for SMM control-protein annotation, profiling panel (AID 1112).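 Note: score merges spot fluorescence with signal to noise from triplicate slides.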 The note with it: Cy5-CALM1 binding fluorescence, higher = more signal.
Assay [16] can be described thus: probe aWnt5a binding to arrayed compounds – biochemical, biotinylated probe, 635/667 nm fluorescence, primary screen (AID 1113).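 Note: score merges 667 nm fluorescence intensity with signal-to-noise per printed feature.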 The conditions noted are these: small-molecule microarray, higher = more signal.
Assay [17] in a line: probe aShh binding to arrayed compounds – biochemical, biotinylated probe, 635/667 nm fluorescence, primary screen (AID 1114).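 Note: probe is biotin-labelled aShh protein from a stem cell growth factor screen; measures binding of labelled protein to compounds printed on the slide; score merges feature fluorescence at 667 nm with signal-to-noise.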 The note with it: small-molecule microarray, higher = more signal.
Assay [18] can be described thus: probe aNog binding to arrayed compounds – biochemical, biotinylated probe, 635/667 nm fluorescence, primary screen (AID 1115).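 Note: probe is biotinylated aNog protein used at 0.15 µg/mL for 1 h at 4 C; z-score combines 667 nm fluorescence of each spot with its signal to noise.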 The conditions noted are these: small-molecule microarray, higher = more signal.
Assay [19] deals with Torsin-1A-interacting protein 1 (Homo sapiens) (UniProt Q5JTV8). The experiment in a line: compound microarray binding of lysate hLAP1 – cell lysate, small-molecule microarray, COS7 lysate, 635/667 nm fluorescence, primary screen (AID 1116). The conditions noted are these: 635 nm fluorescence, higher = more signal.
The target of assay [20] is Alpha-bungarotoxin (Bungarus multicinctus) (UniProt P60615). The experiment in a line: compounds binding labelled alpha-BTX control protein – biochemical, small-molecule microarray, Alexa647 label, 635/667 nm fluorescence, artefact control for SMM control protein annotation, profiling panel (AID 1117). The conditions noted are these: alpha-BTX-A647 binding fluorescence, higher = more signal.
Alpha-bungarotoxin (Bungarus multicinctus), sequence (P60615 whole entry, looked up): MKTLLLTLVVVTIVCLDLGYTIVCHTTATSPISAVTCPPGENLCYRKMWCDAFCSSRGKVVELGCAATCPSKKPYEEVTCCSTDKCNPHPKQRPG

Fibroblast growth factor 10 (Homo sapiens), sequence (O15520 whole entry, looked up): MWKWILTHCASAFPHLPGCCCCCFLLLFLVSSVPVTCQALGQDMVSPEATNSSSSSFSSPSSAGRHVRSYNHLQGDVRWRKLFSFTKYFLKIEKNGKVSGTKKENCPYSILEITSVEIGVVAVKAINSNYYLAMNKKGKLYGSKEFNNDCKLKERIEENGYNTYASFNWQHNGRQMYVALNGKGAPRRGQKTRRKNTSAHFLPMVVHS
Torsin-1A-interacting protein 1 (Homo sapiens), sequence (Q5JTV8 whole entry, looked up): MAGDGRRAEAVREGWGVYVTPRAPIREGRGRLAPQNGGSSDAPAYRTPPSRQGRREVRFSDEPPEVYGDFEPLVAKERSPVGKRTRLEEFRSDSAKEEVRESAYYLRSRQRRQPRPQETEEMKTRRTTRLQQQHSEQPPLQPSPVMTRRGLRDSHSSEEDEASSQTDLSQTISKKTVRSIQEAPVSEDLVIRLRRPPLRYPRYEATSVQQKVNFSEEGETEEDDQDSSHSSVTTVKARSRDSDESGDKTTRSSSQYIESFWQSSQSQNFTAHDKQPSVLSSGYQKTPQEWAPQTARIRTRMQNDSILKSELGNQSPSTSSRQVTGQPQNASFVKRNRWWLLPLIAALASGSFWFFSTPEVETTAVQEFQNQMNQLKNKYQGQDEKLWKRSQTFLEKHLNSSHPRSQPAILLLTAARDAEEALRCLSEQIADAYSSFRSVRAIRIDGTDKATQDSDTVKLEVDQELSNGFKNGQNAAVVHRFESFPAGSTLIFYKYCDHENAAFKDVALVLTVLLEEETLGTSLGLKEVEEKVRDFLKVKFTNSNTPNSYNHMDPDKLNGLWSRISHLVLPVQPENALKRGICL
Dickkopf-related protein 1 (Homo sapiens), sequence (O94907 whole entry, looked up): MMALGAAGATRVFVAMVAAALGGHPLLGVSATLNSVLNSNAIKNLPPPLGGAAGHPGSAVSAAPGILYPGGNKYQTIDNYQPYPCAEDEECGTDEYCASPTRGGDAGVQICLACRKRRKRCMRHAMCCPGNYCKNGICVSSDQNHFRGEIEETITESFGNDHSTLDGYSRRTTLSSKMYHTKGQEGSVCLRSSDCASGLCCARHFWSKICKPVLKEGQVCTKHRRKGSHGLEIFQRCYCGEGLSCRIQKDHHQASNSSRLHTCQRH
Left-right determination factor 2 (Homo sapiens), sequence (O00292 whole entry, looked up): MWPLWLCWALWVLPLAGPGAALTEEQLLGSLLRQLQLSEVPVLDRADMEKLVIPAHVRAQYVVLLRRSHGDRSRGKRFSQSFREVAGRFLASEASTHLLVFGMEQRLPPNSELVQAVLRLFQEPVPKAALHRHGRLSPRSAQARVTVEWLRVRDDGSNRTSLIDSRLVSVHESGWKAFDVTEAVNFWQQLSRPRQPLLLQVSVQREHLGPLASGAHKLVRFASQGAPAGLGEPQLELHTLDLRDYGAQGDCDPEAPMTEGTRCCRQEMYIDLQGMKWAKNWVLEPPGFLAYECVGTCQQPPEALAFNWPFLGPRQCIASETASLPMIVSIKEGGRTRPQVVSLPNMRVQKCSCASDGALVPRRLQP
Follistatin-related protein 3 (Homo sapiens), sequence (O95633 whole entry, looked up): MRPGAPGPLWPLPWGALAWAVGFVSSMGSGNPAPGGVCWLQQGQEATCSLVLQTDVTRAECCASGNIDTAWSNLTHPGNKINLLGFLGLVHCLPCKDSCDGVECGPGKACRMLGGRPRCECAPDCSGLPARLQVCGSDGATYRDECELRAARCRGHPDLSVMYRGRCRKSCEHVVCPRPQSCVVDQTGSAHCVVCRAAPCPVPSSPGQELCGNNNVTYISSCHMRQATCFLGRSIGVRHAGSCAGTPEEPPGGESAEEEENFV
Epidermal growth factor receptor (Homo sapiens), sequence (P00533 whole entry, looked up): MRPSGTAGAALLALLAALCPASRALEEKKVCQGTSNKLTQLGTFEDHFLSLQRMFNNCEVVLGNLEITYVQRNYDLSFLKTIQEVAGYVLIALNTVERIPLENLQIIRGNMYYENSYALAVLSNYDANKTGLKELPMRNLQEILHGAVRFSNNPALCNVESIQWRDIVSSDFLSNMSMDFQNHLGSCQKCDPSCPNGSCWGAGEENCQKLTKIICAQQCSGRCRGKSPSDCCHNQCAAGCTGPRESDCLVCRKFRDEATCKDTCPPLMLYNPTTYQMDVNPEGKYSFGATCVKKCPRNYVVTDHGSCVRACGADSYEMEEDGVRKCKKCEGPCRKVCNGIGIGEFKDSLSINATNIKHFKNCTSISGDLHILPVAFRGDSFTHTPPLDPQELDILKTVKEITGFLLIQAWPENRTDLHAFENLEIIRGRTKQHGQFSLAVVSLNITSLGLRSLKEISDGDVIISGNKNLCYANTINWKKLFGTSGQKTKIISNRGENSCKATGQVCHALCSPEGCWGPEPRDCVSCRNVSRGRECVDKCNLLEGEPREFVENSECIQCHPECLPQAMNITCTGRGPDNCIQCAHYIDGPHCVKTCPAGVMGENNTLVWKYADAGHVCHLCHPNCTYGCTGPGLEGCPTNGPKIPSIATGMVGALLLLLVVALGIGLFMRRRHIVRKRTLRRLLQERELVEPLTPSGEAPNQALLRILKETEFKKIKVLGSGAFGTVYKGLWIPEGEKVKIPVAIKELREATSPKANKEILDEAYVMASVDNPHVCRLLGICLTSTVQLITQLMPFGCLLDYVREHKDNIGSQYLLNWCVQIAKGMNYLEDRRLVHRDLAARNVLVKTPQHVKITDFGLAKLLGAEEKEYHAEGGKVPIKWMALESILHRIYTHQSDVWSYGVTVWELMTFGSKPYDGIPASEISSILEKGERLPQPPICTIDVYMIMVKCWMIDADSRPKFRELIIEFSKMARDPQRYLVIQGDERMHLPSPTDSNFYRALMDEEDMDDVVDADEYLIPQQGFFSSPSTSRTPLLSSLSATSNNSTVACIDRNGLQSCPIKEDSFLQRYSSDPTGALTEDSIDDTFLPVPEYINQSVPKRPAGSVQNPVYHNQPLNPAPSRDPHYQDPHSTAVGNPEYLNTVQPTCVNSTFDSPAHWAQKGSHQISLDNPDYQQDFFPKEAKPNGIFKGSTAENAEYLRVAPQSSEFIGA

On to `NCCCCCNC(=O)[C@@H]1C[C@@H]2C(=O)N3CCC[C@H]3C(=O)N2[C@@H]1c1cccc(OCCO)c1`, for which the composite z-score in assay [1] is 0.963; in [2] it was 1.61; in assay [3], 0.948; in assay [5], 0.506; in assay [6], 0.821; in [7], 0.515. Moreover, the composite z-score in [8] amounted to 0.984; in assay [9], 1.17; in assay [10], 1.63; in assay [11], 0.933; in assay [13], 0.781; in [14], 1.38. In addition, the composite z-score in assay [15] stood at 0.929; in assay [16] it was 0.0024; in assay [17], 0.315; in assay [18] it was 1.55; in assay [19], 1.72; in assay [20], 0.482. Besides, the figures for the z-score in assay [4] and in assay [12] were -0.298 (inactive) and -1.03, respectively.
Consider `NC(=O)NCC#Cc1ccc2c(c1)[C@]1(C(=O)N2)[C@H](c2ccc(O)cc2)N2[C@H](c3ccccc3)[C@H](c3ccccc3)OC(=O)[C@H]2[C@@H]1C(=O)N1CCCCCCC1`, for which the composite z-score in assay [1] was 1.08; in [2] it was 1.8; in assay [3] it was 1.08; in [5] it was 0.593; in [6], -0.018; in assay [7] it was 0.356. The composite z-score in assay [8] is 1.28; in [9], 0.408; in assay [10], 1.4; in assay [11], 1.19; in assay [13], 0.258; in assay [14], 0.822. The composite z-score in [15] was 0.675; in assay [16], 0.338; in [17], 0.462; in assay [18], -0.623; in assay [19] it was 2.42; in assay [20], 1.34. Besides, the z-score in assay [4] was 0.445 (inactive); in [12], -0.421.
In the case of `C[C@@H]1CC[C@H]2C(=O)O[C@H](COc3ccc(C(C)(C)C)cc3)CN2[C@H]1c1ccc(Br)cc1`, the composite z-score in assay [1] is 0.751; in [2], -0.136; in assay [3], -0.299; in assay [5] it was -0.0611; in [6] it was -0.533; in [7] it was -0.287. The composite z-score was -0.175 in assay [8]; 0.0539 in [9]; 0.352 in assay [10]; -0.387 in assay [11]; 0.113 in [13]; -0.11 in assay [14]. Besides, the composite z-score was 0.347 in [15]; 0.721 in assay [16]; -0.415 in assay [17]; -0.514 in assay [18]; -0.15 in assay [19]; 0.323 in [20]. Moreover, the z-score in assay [4] is 0.148 (inactive); in assay [12] it was 0.0366.
Regarding `CCc1cc2c(nc1CC)CCN(CCC(C)=NO[C@@H](C)c1cc(-c3c(C)cc(C)cc3C)no1)C2`, the composite z-score in assay [1] was 0.856; in assay [2], -0.227; in [3], -0.286; in assay [5] it was -0.328; in [6], -0.562; in [7] it was -0.408. Besides, the composite z-score in assay [8] was -0.473; in [9], -0.107; in assay [10], 0.711; in [11], 0.0525; in assay [13], -0.368; in assay [14], 0.0642. In addition, the composite z-score in assay [15] was -0.363; in [16], -0.195; in assay [17], -0.0709; in assay [18], 0.0014; in assay [19] it was 0.0675; in [20] it was 0.297. Further, the z-score was -0.596 (inactive) in [4] and -1.87 in [12].
Regarding `CCOC(=O)NN=C1C[C@@H](O)[C@@H](O)[C@@H]2[C@@H]3C(=O)N(C4CCCCC4)C(=O)[C@@H]3CC[C@H]12`, the composite z-score is 0.253 in assay [1]; 0.135 in [2]; -0.0663 in assay [3]; 0.38 in [5]; 0.518 in assay [6]; 0.416 in [7]. The composite z-score in assay [8] was 0.333; in assay [9] it was 0.701; in assay [10], -0.341; in [11], 0.0361; in assay [13], 0.511; in assay [14], -0.101. Further, the composite z-score in assay [15] is -0.469; in assay [16], -0.128; in assay [17] it was 0.199; in assay [18], -0.245; in assay [19], 0.217; in assay [20] it was -0.177. The z-score was 0.035 (inactive) in assay [4] and -0.314 in assay [12].
On to `COc1ccc(O[C@H]2C=C[C@@H](c3ccccc3)O[C@@H]2COC(=O)CCC(C)=NOC[C@@H](C)[C@H](OCc2ccccc2)C(C)C)cc1`, for which the composite z-score is -0.886 in assay [1]; -0.366 in assay [2]; -0.529 in assay [3]; -0.433 in [5]; -0.662 in [6]; -0.706 in assay [7]. Further, the composite z-score in assay [8] was -0.629; in assay [9], -0.698; in assay [10], 0.553; in [11], -2.09; in assay [13], -0.306; in [14] it was -1.65. The composite z-score in assay [15] is -0.741; in [16] it was -0.0748; in assay [17] it was -0.283; in [18] it was -0.233; in assay [19] it was -0.956; in [20], -1.04. Besides, the z-score is 0.292 (inactive) in assay [4] and -0.667 in [12].
